This is an account of results in PubChem BioAssay (EPA / NIEHS).

Assay [1] deals with Paired box protein Pax-6 (Homo sapiens) (UniProt P26367). As to the kind of experiment: ATG_Pax6_CIS: Attagene CIS-FACTORIAL HepG2 Assay for human Paired Box 6 (PAX6) (AID 2282956). As to conditions: HepG2 CIS-FACTORIAL PAX6 reporter transcription, RNA readout; actives raise or lower the signal. The procedure, abridged: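 Readout: reporter transcript fluorescence after RT-PCR and capillary electrophoresis. Cells: HepG2, transiently transfected with cis-regulated MRTUs. Exposure 24 h. Gain or loss of signal fitted bidirectionally relative to DMSO.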
Sequence of Paired box protein Pax-6 (Homo sapiens) (P26367 whole entry, looked up): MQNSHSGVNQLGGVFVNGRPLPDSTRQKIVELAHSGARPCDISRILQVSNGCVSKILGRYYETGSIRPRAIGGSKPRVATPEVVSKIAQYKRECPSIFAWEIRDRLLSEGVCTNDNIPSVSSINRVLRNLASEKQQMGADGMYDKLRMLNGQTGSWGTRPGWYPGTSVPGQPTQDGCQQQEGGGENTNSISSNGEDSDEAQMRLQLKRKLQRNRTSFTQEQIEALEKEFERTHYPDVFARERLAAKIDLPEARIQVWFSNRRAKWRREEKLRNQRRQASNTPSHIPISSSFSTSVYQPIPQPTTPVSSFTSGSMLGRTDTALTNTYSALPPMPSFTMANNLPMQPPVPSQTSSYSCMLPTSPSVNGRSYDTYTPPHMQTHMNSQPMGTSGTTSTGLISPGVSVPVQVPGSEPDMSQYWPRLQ

Assay [2] is described as follows: ATG_PXRE_CIS: Attagene CIS-FACTORIAL HepG2 Assay for human Pregnane X Receptor Element (PXRE) (AID 2282957). The settings on record: HepG2 Attagene CIS-FACTORIAL PXRE reporter, mRNA; actives raise or lower the signal. The procedure, abridged: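 Using HepG2 transfected with multiple reporter transcription units, endogenous factor-driven transcription was scored as reporter mRNA after 24 h exposure.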

A short description of assay [3]: ATG_PPRE_CIS: Attagene CIS-FACTORIAL HepG2 Assay for human Peroxisome Proliferator-activated Response Element (PPRE) (AID 2282958). As to conditions: HepG2 PPRE cis-element reporter, Attagene transcription factor profiling; actives raise or lower the signal. The procedure, abridged: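 Endogenous PPRE-driven transcription is measured in HepG2 cells carrying transfected multi-reporter constructs. Reporter transcripts are quantified by RT-PCR, HpaI digestion and capillary electrophoresis 24 h after dosing. DMSO baseline, bidirectional fit.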

Assay [4] in a line: ATG_RORE_CIS: Attagene CIS-FACTORIAL HepG2 Assay for human RAR-related Orphan Receptor Element (RORE) (AID 2282959). The settings on record: HepG2 Attagene cis-factorial RORE reporter, mRNA; actives raise or lower the signal. The procedure, abridged:
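RORE reporter transcripts reflecting endogenous factor activity were read after 24 h compound exposure of transfected HepG2 cells, using reverse transcription, PCR, fluorescent labelling and capillary electrophoresis sizing. Gain or loss fitted against DMSO.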

Assay [5] is described as follows: ATG_Sox_CIS: Attagene CIS-FACTORIAL HepG2 Assay for human SRY-box transcription factor (SOX) (AID 2282960). As to conditions: HepG2 Attagene cis-factorial SOX reporter, mRNA; actives raise or lower the signal. An outline of the steps: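 Reporter transcripts, measured by RT-PCR and capillary electrophoresis of labelled fragments, report endogenous SOX transcription factor activity. Transiently transfected human HepG2 cells receive chemical for 24 h; changes in either direction are fitted relative to DMSO.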

The target in assay [6] is Transcription factor Sp1 (Homo sapiens) (UniProt P08047). As to the kind of experiment: ATG_Sp1_CIS: Attagene CIS-FACTORIAL HepG2 Assay for human Specificity Protein 1 (Sp1) (AID 2282961). The settings on record: HepG2 Sp1 cis-reporter transcription, actives raise or lower the signal. An outline of the steps:
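Read-out is reporter transcript level, measured by RT-PCR and fluorescent capillary electrophoresis after 24 h chemical treatment. System: transiently transfected HepG2 cells reporting endogenous transcription factor activity; gain or loss fitted against DMSO baseline.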

Assay [7] can be described thus: ATG_SREBP_CIS: Attagene CIS-FACTORIAL HepG2 Assay for human Sterol Regulatory Element Binding (SREBP) (AID 2282962). The settings on record: HepG2 Attagene cis-factorial SREBP reporter, mRNA; actives raise or lower the signal. An outline of the steps:
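Readout: fluorescent reporter-transcript peaks resolved by capillary electrophoresis after RT-PCR. Cells were human HepG2 carrying transfected cis-promoter reporter constructs, dosed for 24 h. Gain or loss of signal was fitted against DMSO controls.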

Assay [8] has as its target Signal transducer and activator of transcription 3 (Homo sapiens) (UniProt P40763). As to the kind of experiment: ATG_STAT3_CIS: Attagene CIS-FACTORIAL HepG2 Assay for human Signal Transducer and Activator of Transcription 3 (STAT3) (AID 2282963). As to conditions: HepG2, Attagene cis-factorial STAT3 reporter transcription; actives raise or lower the signal. The procedure, abridged: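 Readout is reporter transcript quantified by RT-PCR and capillary electrophoresis, with 6-FAM primer extension and HpaI digestion. Total RNA is taken 24 h after dosing transiently transfected HepG2 carrying cis-regulated reporter units. Bidirectional fit against DMSO.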

The nature of assay [9]: ATG_TA_CIS: Attagene CIS-FACTORIAL HepG2 Assay for human TA Basal Promoter (AID 2282964). As to conditions: HepG2 Attagene CIS-factorial TA basal promoter reporter; actives raise or lower the signal. The procedure, abridged: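 Background internal-marker endpoint from a 52-component HepG2 cis-reporter panel. Cells treated 24 h; reporter transcripts quantified via RT-PCR and CE fluorescence against DMSO baseline.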

Assay [10] in a line: ATG_TCF_b_cat_CIS: Attagene CIS-FACTORIAL HepG2 Assay for human T-Cell-Factor with beta-catenin (TCF/b-cat) (AID 2282965). The settings on record: HepG2 TCF/beta-catenin cis-reporter transcription, actives raise or lower the signal. The procedure, abridged: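 Measured: reporter mRNA in HepG2 transiently transfected with cis-promoter reporter units, 24 h after chemical addition. Fitting was bidirectional, DMSO as negative control.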

SMILES strings stand for the structures. Active and inactive are the calls of the source. Rule for the calls: active = hit-call score of the fitted dose curve at least 0.9, where 1 is the maximum; inactive = score below 0.9.

What is called AC50 is the midpoint of the concentration-response curve, whichever way the signal moves.

Sequence of Transcription factor Sp1 (Homo sapiens) (P08047 whole entry, looked up): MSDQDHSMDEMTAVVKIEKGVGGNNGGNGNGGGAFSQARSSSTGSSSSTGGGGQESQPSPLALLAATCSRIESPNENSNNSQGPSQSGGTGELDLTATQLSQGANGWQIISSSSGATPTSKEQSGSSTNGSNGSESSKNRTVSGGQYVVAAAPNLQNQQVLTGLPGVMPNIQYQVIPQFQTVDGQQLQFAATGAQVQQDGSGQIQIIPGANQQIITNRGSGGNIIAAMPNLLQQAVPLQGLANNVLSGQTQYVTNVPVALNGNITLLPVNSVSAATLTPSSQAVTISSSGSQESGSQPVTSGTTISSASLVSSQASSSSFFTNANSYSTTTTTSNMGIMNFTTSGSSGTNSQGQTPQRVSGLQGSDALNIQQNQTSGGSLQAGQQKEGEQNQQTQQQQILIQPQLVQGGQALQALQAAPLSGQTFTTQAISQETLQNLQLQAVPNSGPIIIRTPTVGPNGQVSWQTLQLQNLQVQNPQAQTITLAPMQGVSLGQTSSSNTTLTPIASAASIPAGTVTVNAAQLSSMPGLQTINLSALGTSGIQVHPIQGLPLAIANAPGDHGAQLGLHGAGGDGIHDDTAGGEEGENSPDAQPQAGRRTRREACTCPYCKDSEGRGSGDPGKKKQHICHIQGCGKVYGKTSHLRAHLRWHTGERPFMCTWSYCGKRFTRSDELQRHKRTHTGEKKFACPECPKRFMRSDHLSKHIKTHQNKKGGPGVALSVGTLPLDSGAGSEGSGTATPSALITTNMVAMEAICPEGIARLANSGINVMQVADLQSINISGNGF
Sequence of Signal transducer and activator of transcription 3 (Homo sapiens) (P40763 whole entry, looked up): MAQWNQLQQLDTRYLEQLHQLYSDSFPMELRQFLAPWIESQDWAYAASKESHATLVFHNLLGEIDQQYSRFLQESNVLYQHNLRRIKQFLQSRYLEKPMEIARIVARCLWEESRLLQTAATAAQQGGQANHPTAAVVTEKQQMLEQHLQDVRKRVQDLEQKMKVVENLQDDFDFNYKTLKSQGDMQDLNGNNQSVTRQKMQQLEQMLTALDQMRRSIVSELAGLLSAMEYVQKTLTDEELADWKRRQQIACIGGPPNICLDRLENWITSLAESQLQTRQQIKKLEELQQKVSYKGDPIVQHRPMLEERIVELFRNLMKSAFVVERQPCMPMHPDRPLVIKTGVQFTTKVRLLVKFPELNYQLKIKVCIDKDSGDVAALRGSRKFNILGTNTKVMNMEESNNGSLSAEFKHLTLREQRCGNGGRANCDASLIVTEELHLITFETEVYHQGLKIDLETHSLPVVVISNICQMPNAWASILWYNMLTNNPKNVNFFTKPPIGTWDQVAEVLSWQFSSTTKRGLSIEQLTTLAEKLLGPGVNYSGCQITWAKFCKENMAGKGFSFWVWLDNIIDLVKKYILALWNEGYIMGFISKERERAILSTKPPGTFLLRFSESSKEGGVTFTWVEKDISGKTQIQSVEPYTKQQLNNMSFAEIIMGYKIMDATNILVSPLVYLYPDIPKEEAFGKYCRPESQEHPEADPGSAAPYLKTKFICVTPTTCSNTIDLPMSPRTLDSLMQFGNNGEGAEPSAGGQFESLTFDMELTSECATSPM

Take `COc1ccc(Nc2ccccc2)c(C)c1`: the call in assay [1], in assay [5], in assay [6], in assay [7], in assay [8] and in assay [9] was inactive. For the same compound, in [10], the compound was called inactive. Further, the AC50 was 26.9 µM (active) in assay [2], 67.2 µM (active) in assay [3] and 51.5 µM (active) in assay [4].

For `CC(C)(N)CO`, the call in [1], in assay [2], in [3], in assay [4], in assay [5] and in assay [6] was inactive. For the same compound, the call in assay [7], in assay [8], in assay [9] and in assay [10] was inactive.

`CCCCNC(=O)NS(=O)(=O)c1ccc(N)cc1`: the call in assay [1], in assay [2], in assay [3], in [4], in assay [5] and in [6] was inactive. Moreover, the result in [7], in assay [8], in assay [9] and in assay [10] was inactive.

For `CCC(C(=O)NC(N)=O)c1ccccc1` (stereo not given), the compound was called inactive in assay [1], in assay [2], in assay [3], in assay [4], in [5] and in assay [6]. Besides, the result in [7], in assay [8], in assay [9] and in [10] was inactive.

`C[C@H]1C[C@H]2[C@@H]3CCC4=CC(=O)C=C[C@]4(C)[C@@]3(F)[C@@H](O)C[C@]2(C)[C@@]1(O)C(=O)COP(=O)(O)O`: the result in assay [1], in assay [2], in assay [3], in assay [4], in assay [5] and in [6] was inactive. For the same compound, the compound was classed as inactive in [7], in assay [8], in [9] and in [10].

As to `C=CC(=O)OCC(O)COc1ccccc1` (stereo not given), the AC50 in [1] is 41.2 µM (active); in assay [5], 26.3 µM (active). In addition, the compound was classed as inactive in assay [2], in assay [3], in assay [4], in assay [6], in assay [7] and in assay [8]. In addition, the compound was classed as inactive in assay [9] and in [10].

On to `NNc1nc(-c2ccc(N)cc2)cs1`, for which the result in assay [1], in assay [2], in assay [3], in [4], in assay [5] and in assay [6] was inactive. Besides, the result in [7], in assay [8], in assay [9] and in assay [10] was inactive.

Regarding `CCN(CC)c1ccc(C(=C2C=CC(=[N+](CC)CC)C=C2)c2ccc(S(=O)(=O)O)cc2S(=O)(=O)[O-])cc1`, the result in assay [1], in assay [3], in [4], in [5], in [6] and in assay [7] was inactive. Also, the compound was called inactive in assay [8], in assay [9] and in assay [10]. Also, in assay [2], the AC50 was 63.4 µM (active).

On to `O=C1C(c2[nH]c3ccc(S(=O)(=O)O)cc3c2O)=Nc2ccc(S(=O)(=O)O)cc21`, for which the result in assay [1], in assay [2], in assay [3], in assay [4], in assay [5] and in assay [6] was inactive. The call in assay [7], in assay [8], in [9] and in assay [10] was inactive.

On to `CN1Cc2c(N)cccc2C(c2ccccc2)C1` (stereo not given), for which the outcome in [1], in assay [3], in [4], in [5], in assay [6] and in assay [7] was inactive. For the same compound, the compound was called inactive in [8], in assay [9] and in assay [10]. For the same compound, the AC50 in assay [2] is 6.9 µM (active).

As to `CC1(CO)CN(c2ccccc2)NC1=O` (stereo not given), the result in [1], in [2], in [3], in assay [4], in assay [5] and in [6] was inactive. Moreover, the result in assay [7], in assay [8], in assay [9] and in assay [10] was inactive.

Turning to `O=C(O)c1cccc(C(F)(F)F)c1`, the result in [1], in assay [2], in assay [3], in [4], in assay [5] and in assay [6] was inactive. Besides, the outcome in [7], in [8], in assay [9] and in assay [10] was inactive.

For the compound `CCCCCCCCCCCCCCCCCC(=O)OCC(CC)CCCC` (stereo not given), the result in assay [1], in assay [2], in assay [3], in assay [4], in assay [5] and in assay [6] was inactive. For the same compound, the result in [7], in assay [8], in [9] and in assay [10] was inactive.

On to `COc1cc(C)cc(O)c1`, for which the result in assay [1], in assay [3], in assay [4], in assay [5], in assay [6] and in assay [7] was inactive. The result in assay [8], in [9] and in assay [10] was inactive. Besides, the AC50 in [2] is 20.5 µM (active).

Turning to `O=C(Oc1ccccc1)c1ccc(O)cc1`, the compound was called inactive in [1], in assay [2], in [3], in assay [4], in [5] and in assay [6]. The call in assay [7], in assay [8], in assay [9] and in assay [10] was inactive.

On to `O=C1OC2(c3cc(Br)c(O)c(Br)c3Oc3c2cc(Br)c(O)c3Br)c2c(Cl)c(Cl)c(Cl)c(Cl)c21`, for which the AC50 is 62.2 µM (active) in [1]; 5.13 µM (active) in [2]; 50.2 µM (active) in [4]; 17 µM (active) in assay [7]; 87.5 µM (active) in assay [10]. Moreover, the call in assay [3], in assay [5], in assay [6], in [8] and in [9] was inactive.

Consider `CCCCCCCCCCCCSC`, for which the compound was called inactive in assay [1], in assay [3], in [4], in [5], in assay [6] and in [7]. The outcome in assay [8], in [9] and in assay [10] was inactive. Besides, the AC50 in [2] was 27.3 µM (active).

With `C=C(C)[C@@H]1CCC2=CC(=O)C[C@@H](C)[C@]2(C)C1`, the result in [1], in assay [3], in assay [4], in assay [5], in assay [6] and in assay [7] was inactive. Further, the call in assay [8], in assay [9] and in [10] was inactive. Further, the AC50 in assay [2] was 2.33 µM (active).

Consider `CC1CCC(C(C)(C)O)CC1` (stereo not given), for which the compound was classed as inactive in [1], in assay [2], in assay [3], in [4], in [5] and in [6]. The result in assay [7], in assay [8], in [9] and in [10] was inactive.

On to `c1ccc2sc(SN(C3CCCCC3)C3CCCCC3)nc2c1`, for which the compound was called inactive in [1], in assay [3], in assay [4], in assay [5], in [6] and in assay [7]. In addition, the compound was called inactive in assay [8], in [9] and in [10]. The AC50 in assay [2] was 0.698 µM (active).

Turning to `CCn1c2ccccc2c2cc(N)ccc21`, the outcome in [1], in assay [5], in [6], in assay [8], in assay [9] and in assay [10] was inactive. Also, the AC50 in assay [2] was 3.35 µM (active); in assay [3] it was 100 µM (active); in assay [4] it was 67.9 µM (active); in assay [7], 27.3 µM (active).

Turning to `NCCCCCCN`, the outcome in assay [1], in assay [2], in [3], in assay [4], in assay [5] and in assay [6] was inactive. Besides, the outcome in assay [7], in assay [8], in assay [9] and in [10] was inactive.
